Data taken from PubChem BioAssay (EPA / NIEHS).
Inconclusive results are not listed. Some structures have more than one record in an assay (separate samples or runs), and their calls can disagree. Active and inactive are the calls of the source. The calls were made as follows, unless noted: active = hit-call score of the fitted dose curve at least 0.9, where 1 is the maximum; inconclusive = response in the unintended direction; inactive = score below 0.9.

Legend:
[1] = ATG_VDRE_CIS: Attagene CIS-FACTORIAL HepG2 Assay for human Vitamin D Receptor Element (VDRE) (AID 2282968; active = hit-call score of the fitted dose curve at least 0.9, where 1 is the maximum; inactive = score below 0.9); conditions: HepG2 VDRE cis-reporter transcription, actives raise or lower the signal
In short: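 Compounds were applied for 24 h to HepG2 cells transfected with promoter-regulated reporter units. Total RNA was reverse-transcribed, and reporter amplicons were fluorescently labelled and sized by capillary electrophoresis.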

[2] = target: Nuclear receptor subfamily 1 group I member 3 (Homo sapiens) (UniProt Q14994); test: ATG_CAR_TRANS: Attagene TRANS-FACTORIAL HepG2 Assay for human Constitutive Androstane Receptor (CAR) (AID 2282969); conditions: HepG2 Attagene TRANS-FACTORIAL CAR reporter;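 also: activators raise reporter mRNA above DMSO so AC50 marks induction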
Sequence of Nuclear receptor subfamily 1 group I member 3 (Homo sapiens) (Q14994 whole entry, looked up, the tested form may be a part): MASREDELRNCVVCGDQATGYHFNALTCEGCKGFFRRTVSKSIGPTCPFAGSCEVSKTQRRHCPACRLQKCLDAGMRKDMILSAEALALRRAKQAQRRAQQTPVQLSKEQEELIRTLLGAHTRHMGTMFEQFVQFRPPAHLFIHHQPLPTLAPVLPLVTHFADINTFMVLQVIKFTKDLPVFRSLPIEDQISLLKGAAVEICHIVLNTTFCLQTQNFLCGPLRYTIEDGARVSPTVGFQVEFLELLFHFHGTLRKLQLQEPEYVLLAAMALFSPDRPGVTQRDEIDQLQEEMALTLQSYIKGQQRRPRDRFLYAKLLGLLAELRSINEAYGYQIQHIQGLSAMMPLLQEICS
In short: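 Transiently transfected HepG2, multiplex TRANS reporters (CAR-Gal4 chimera driving GAL4-UAS reporter). 24 h dosing. Readout: reporter transcript by RT-PCR + capillary electrophoresis, fluorescence intensity; positive direction vs DMSO.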

[3] = target: Estrogen receptor (Homo sapiens) (UniProt P03372); test: ATG_ERa_TRANS: Attagene TRANS-FACTORIAL HepG2 Assay for human Estrogen Receptor alpha (ERa) (AID 2282970); conditions: HepG2 Attagene TRANS ERa GAL4 reporter, mRNA
Sequence of Estrogen receptor (Homo sapiens) (P03372 whole entry, looked up, the tested form may be a part): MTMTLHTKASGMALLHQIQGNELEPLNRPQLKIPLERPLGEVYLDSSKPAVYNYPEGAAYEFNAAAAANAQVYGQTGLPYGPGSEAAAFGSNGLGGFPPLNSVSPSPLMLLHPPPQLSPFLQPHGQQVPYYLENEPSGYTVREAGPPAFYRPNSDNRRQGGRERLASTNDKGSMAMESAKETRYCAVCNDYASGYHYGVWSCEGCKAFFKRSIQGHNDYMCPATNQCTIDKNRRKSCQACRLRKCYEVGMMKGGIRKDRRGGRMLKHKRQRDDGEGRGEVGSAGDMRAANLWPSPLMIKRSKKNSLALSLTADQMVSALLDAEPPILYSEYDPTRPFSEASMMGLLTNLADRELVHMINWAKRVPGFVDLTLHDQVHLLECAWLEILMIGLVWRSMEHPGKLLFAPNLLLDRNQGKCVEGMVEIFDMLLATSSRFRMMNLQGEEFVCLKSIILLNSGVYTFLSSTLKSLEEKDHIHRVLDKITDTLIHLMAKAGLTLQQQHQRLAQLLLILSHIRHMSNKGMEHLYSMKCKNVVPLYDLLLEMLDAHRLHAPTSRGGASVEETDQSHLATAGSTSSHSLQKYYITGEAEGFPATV
In short: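 Signal derives from fluorescence of labelled reporter PCR fragments separated by capillary electrophoresis. HepG2 cells transiently carrying multiple GAL4-UAS reporter units were treated 24 hours, and induction above DMSO baseline was fitted as activity.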

[4] = target: Steroid hormone receptor ERR1 (Homo sapiens) (UniProt P11474); test: ATG_ERRa_TRANS: Attagene TRANS-FACTORIAL HepG2 Assay for human Estrogen-Related Receptor alpha (ERRa) (AID 2282971); conditions: HepG2 Attagene TRANS reporter, ERRa transactivation
Sequence of Steroid hormone receptor ERR1 (Homo sapiens) (P11474 whole entry, looked up, the tested form may be a part): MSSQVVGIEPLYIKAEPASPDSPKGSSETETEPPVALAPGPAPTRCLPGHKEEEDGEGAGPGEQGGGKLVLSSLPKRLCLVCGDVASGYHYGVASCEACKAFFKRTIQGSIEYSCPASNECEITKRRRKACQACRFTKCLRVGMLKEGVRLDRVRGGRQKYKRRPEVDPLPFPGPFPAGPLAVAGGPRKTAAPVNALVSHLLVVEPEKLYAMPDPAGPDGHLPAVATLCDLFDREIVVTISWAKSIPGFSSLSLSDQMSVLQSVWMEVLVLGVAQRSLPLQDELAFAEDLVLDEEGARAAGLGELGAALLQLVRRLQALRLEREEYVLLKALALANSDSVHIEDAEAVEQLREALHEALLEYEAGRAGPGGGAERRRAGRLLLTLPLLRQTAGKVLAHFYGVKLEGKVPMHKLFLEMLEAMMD
In short: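 Signal gain relative to DMSO for an ERRa-Gal4 chimeric receptor, read as reporter mRNA by RT-PCR/capillary electrophoresis. Human HepG2 liver cells, transient multiplex reporter transfection, 24 h chemical exposure.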

[5] = target: X-box-binding protein 1 (Homo sapiens) (UniProt P17861); test: ATG_Xbp1_CIS: Attagene CIS-FACTORIAL HepG2 Assay for human X-box Binding Protein 1 (XBP1) (AID 2282972; active = hit-call score of the fitted dose curve at least 0.9, where 1 is the maximum; inactive = score below 0.9); conditions: HepG2 XBP1 cis-element reporter, Attagene multiplex; actives raise or lower the signal
Sequence of X-box-binding protein 1 (Homo sapiens) (P17861 whole entry, looked up): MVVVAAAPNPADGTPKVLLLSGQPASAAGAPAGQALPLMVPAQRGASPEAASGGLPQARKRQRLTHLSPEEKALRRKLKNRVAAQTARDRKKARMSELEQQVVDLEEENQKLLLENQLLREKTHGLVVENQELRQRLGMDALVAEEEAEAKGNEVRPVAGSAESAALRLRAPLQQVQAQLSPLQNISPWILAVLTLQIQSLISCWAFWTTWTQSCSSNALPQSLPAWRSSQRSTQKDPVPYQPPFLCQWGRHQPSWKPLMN
In short: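 Multiplexed cis-reporter readout in transfected HepG2 liver cells. Exposure lasted 24 hours. Activity in either direction was fitted against DMSO as negative control and baseline.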

[6] = ATG_M_19_TRANS: Attagene TRANS-FACTORIAL HepG2 Assay for M19 Transcription Factor (Internal Marker) (AID 2282974); conditions: HepG2 Attagene TRANS-FACTORIAL M19 internal marker reporter
In short: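 Background-control readout: after 24 h chemical exposure of transfected HepG2 carrying GAL4-driven reporter units, RNA was reverse-transcribed, amplified, fluorescently labeled and sized by capillary electrophoresis; gain-of-signal fit against DMSO.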

[7] = ATG_GAL4_TRANS: Attagene TRANS-FACTORIAL HepG2 Assay for GAL4 (Internal Marker) (AID 2282976); conditions: HepG2 Attagene TRANS GAL4 internal marker reporter
In short: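 Liver HepG2 line bearing multiplexed GAL4-UAS reporter constructs; 24 h chemical treatment. Transcripts were quantified as fluorescent fragments on capillary electrophoresis after RT-PCR and HpaI cut, with activity fitted upward from DMSO.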

[8] = target: Glucocorticoid receptor (Homo sapiens) (UniProt P04150); test: ATG_GR_TRANS: Attagene TRANS-FACTORIAL HepG2 Assay for human Glucocorticoid Receptor (GR) (AID 2282978); conditions: HepG2 Attagene TRANS GR reporter, mRNA transcription;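 also: activators score as hits since higher reporter transcript over DMSO is fitted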
Sequence of Glucocorticoid receptor (Homo sapiens) (P04150 whole entry, looked up, the tested form may be a part): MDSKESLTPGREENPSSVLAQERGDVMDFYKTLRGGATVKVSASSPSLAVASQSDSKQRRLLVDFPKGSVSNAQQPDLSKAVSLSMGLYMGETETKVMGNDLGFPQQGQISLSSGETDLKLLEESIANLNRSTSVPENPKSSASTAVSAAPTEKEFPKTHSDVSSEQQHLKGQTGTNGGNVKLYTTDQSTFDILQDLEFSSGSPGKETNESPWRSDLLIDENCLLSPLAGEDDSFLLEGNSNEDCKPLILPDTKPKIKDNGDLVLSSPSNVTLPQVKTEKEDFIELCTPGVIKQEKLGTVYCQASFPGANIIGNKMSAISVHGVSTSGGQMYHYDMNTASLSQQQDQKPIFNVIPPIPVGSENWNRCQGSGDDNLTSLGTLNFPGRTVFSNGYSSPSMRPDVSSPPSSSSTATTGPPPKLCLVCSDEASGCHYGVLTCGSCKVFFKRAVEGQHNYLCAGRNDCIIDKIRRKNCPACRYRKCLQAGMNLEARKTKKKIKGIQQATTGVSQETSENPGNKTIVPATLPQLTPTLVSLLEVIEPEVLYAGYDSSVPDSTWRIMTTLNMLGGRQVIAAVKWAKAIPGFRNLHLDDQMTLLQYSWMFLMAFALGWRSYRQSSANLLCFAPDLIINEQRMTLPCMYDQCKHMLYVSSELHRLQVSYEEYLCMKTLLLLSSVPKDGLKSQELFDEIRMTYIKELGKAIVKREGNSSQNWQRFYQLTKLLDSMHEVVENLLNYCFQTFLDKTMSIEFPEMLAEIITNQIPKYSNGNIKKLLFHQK
In short: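 Readout is reporter transcript from a chimeric GR-Gal4 acting on GAL4-UAS in transfected human HepG2 liver cells after 24 h exposure, quantified by RT-PCR and capillary electrophoresis. Activation fitted upward against DMSO.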

[9] = target: Estrogen-related receptor gamma (Homo sapiens) (UniProt P62508); test: ATG_ERRg_TRANS: Attagene TRANS-FACTORIAL HepG2 Assay for human Estrogen-Related Receptor gamma (ERRg) (AID 2282977); conditions: HepG2 Attagene TRANS reporter, ERRg transactivation;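 also: hits increase reporter signal over DMSO so potencies reflect activators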
Sequence of Estrogen-related receptor gamma (Homo sapiens) (P62508 whole entry, looked up, the tested form may be a part): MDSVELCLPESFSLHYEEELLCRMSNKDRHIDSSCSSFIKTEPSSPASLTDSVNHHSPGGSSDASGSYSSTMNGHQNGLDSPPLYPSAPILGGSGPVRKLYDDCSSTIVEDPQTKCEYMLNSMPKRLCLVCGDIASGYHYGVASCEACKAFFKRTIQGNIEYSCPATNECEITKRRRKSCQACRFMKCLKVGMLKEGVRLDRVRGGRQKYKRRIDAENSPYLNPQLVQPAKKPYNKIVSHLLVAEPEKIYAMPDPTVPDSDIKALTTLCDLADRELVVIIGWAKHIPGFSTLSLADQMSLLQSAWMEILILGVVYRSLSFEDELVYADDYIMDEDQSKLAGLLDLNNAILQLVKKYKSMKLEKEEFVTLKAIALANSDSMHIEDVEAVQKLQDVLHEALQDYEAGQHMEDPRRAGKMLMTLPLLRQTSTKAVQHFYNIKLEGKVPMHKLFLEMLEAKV
In short: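 Exogenous NR-Gal4 chimera activity measured as reporter transcript induction after 24 h in transiently transfected HepG2 cells. RNA reverse-transcribed, PCR-amplified, 6-FAM-labelled and resolved by capillary electrophoresis; increase over DMSO baseline.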

[10] = target: Androgen receptor (Homo sapiens) (UniProt P10275); test: ATG_AR_TRANS: Attagene TRANS-FACTORIAL HepG2 Assay for human Androgen Receptor (AR) (AID 2282973); conditions: HepG2 Attagene TRANS-FACTORIAL AR reporter transcription
Sequence of Androgen receptor (Homo sapiens) (P10275 whole entry, looked up, the tested form may be a part): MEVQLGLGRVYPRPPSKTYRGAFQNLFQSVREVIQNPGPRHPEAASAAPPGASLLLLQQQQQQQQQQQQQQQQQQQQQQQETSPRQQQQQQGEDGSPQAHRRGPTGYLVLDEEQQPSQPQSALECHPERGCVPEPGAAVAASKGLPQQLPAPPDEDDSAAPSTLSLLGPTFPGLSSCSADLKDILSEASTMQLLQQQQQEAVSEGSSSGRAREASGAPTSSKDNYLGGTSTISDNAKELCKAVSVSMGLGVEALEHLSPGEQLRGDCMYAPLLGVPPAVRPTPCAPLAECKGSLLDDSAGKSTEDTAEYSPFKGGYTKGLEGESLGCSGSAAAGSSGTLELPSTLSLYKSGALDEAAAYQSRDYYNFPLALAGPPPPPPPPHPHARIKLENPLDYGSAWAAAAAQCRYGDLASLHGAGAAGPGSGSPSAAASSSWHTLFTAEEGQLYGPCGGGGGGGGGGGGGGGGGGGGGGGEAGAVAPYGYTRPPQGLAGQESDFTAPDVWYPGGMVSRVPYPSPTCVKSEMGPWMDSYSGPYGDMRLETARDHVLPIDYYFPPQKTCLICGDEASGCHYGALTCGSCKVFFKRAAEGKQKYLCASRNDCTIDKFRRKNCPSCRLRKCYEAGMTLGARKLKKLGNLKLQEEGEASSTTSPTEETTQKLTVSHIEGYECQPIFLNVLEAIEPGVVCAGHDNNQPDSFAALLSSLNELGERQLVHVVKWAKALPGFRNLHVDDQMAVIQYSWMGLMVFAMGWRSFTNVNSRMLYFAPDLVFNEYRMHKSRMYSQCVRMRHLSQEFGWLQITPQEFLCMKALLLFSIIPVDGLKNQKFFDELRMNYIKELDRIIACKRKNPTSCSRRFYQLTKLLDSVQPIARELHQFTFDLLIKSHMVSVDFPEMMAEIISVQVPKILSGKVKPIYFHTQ
In short: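 Chimeric nuclear receptor–Gal4 activity was assessed in human HepG2 hepatocytes after 24 h chemical dosing. Induced reporter mRNA was detected via labelled RT-PCR fragments on capillary electrophoresis, and gain of signal was analysed against DMSO.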

Measured: AC50

Cc1ccccc1OP(=O)(Oc1ccccc1)Oc1ccccc1
active: [1] 1.25 µM | [3] 3.57 µM
inactive: [2] | [4] | [5] | [6] | [7] | [8]

CCCCC(CC)COC(=O)Cl (stereo unspecified)
inactive: [1] | [2] | [3] | [5] | [7] | [9]

Cc1ccc(OP(=O)(Oc2ccc(C)cc2C)Oc2ccc(C)cc2C)c(C)c1
active: [1] 0.534 µM
inactive: [2] | [3] | [4] | [5] | [10] | [6] | [7] | [9] | [8]

c1csc(-c2ccc(-c3cccs3)s2)c1
inactive: [6]
active: [1] 3.41 µM | [2] 6.62 µM | [3] 4.23 µM | [5] 2.54 µM

CC(C)(c1ccc(O)c(-c2ccccc2)c1)c1ccc(O)c(-c2ccccc2)c1
inactive: [2] | [3] | [8]
active: [1] 2.93 µM | [5] 4.92 µM

CCOP(=S)(OCC)SCSc1cc(Cl)ccc1Cl
inactive: [1] | [2] | [3] | [5] | [6] | [7] | [8]

Nc1c(Oc2ccccc2)cc(O)c2c1C(=O)c1ccccc1C2=O
inactive: [2] | [5] | [6] | [7] | [8]
active: [1] 15 µM | [3] 7.82 µM

OC(Cc1ccccc1Cl)(Cn1[nH]cnc1=S)C1(Cl)CC1 (stereo unspecified)
inactive: [2] | [10] | [6]
active: [1] 18 µM | [3] 5.83 µM | [5] 100 µM

N#Cc1ccccc1N
inactive: [1] | [2] | [3] | [4] | [5] | [10] | [6] | [7] | [9]

CC(C)(c1ccccc1)c1cc(-n2nc3ccccc3n2)c(O)c(C(C)(C)c2ccccc2)c1
inactive: [1] | [2] | [3] | [5]

COCC(=O)N(c1c(C)cccc1C)[C@H](C)C(=O)OC
inactive: [1] | [2] | [4] | [5] | [6] | [9]

O=C(NC(=O)c1c(F)cccc1F)Nc1cc(Cl)c(F)c(Cl)c1F
inactive: [1] | [2]

COC(=O)c1cc(Oc2ccc(Cl)cc2Cl)ccc1[N+](=O)[O-]
active: [1] 10.8 µM
inactive: [2] | [3]

CC(C)[C@H](C(=O)OC(C#N)c1cccc(Oc2ccccc2)c1)c1ccc(OC(F)F)cc1 (stereo partly specified)
inactive: [2] | [4] | [5] | [7] | [9] | [8]
active: [1] 1.08 µM

CCOP(=S)(OCC)SCS(=O)(=O)C(C)(C)C
inactive: [1] | [2] | [3] | [5] | [10] | [7] | [8]

CN(C1CCCCC1)C1CCCCC1
inactive: [1] | [2] | [3] | [5] | [10] | [6] | [8]

O=C=Nc1ccc(Cl)cc1
inactive: [1] | [2] | [3] | [5] | [6] | [7]

CC1(C)[C@H](C(=O)O[C@H](C#N)c2cccc(Oc3ccccc3)c2)[C@@H]1/C=C(\Cl)C(F)(F)F
inactive: [1] | [2] | [5] | [7] | [8]
active: [1] 0.502 µM

Cc1ccccc1OP(=O)(Oc1ccccc1C)Oc1ccccc1C
inactive: [2] | [4] | [10] | [6] | [8]
active: [1] 0.533 µM | [3] 1.3 µM | [5] 56.1 µM

CNC(=O)N(C)c1nc2ccccc2s1
inactive: [1] | [2] | [4] | [5] | [10] | [7] | [8]

C=CCCl
inactive: [1] | [2] | [3] | [5] | [6] | [8]

c1ccc2c(c1)Oc1ccccc1O2
inactive: [1] | [2] | [5]

O=C(CCl)NCO
inactive: [1] | [2] | [4] | [5] | [6] | [7] | [9]

CCCCN(CCCCO)N=O
inactive: [1] | [2] | [5] | [7] | [8]
active: [3] 8.41 µM

Oc1cccc(-c2ccccc2)c1
active: [1] 66.3 µM | [3] 6.57 µM
inactive: [2] | [5] | [7] | [9] | [8]

CN(N=O)c1ccc([N+](=O)[O-])cc1
inactive: [1] | [2] | [3] | [5] | [6]

O=C(NC(=O)c1c(F)cccc1F)Nc1ccc(Cl)cc1
inactive: [1] | [2] | [3] | [6]

NC(=O)CCl
inactive: [1] | [2] | [3] | [5] | [10]

O=C(O)COc1ccc(Cl)cc1
inactive: [1] | [2] | [3] | [4] | [5] | [6] | [7] | [9] | [8]

O=C(Cl)OCCOCCOC(=O)Cl
inactive: [1] | [2] | [3] | [4] | [5] | [10] | [6]

CC(C)(COCC1CO1)COCC1CO1 (stereo unspecified)
inactive: [2] | [3] | [5] | [6]
active: [1] 38.7 µM

CCOC(=O)CC(=O)CCl
active: [1] 27 µM
